Assay results: PubChem BioAssay AID1794844 (National Center for Advancing Translational Sciences (NCATS), 2023)
Screen size: about 2,800 compounds; fewer than 10 were called active. Another 7% or so got no clear call; they are omitted. Calls come from the whole dose curve; as a rule, active = well fitted inhibition curve with a large enough effect; inconclusive = small, poorly fitted or top-dose-only effect; inactive = no such curve, though single readings can be large or run the other way. The list is a sample of the results.

target: Metallo-beta-lactamase type 2 (Klebsiella pneumoniae) (UniProt C7C422); assay: qHTS to identify inhibitors of the New Delhi Metallo-beta-lactamase (NDM): Nitrocefin screen against the machine-based learning selections.; note: % of control where 0% means no effect; conditions: NDM-1 enzyme, nitrocefin hydrolysis, absorbance 485 nm; series mostly up to 38.4 µM; activity, negative = inhibition: at the top concentration
Description: Assay Submitter (PI): James Inglese Ph.D., Patricia Dranchak Ph.D., Mahesh Aitha Ph.D. Assay Development and Screening Technology Laboratory (ADST) National Center for Advancing Translational Sciences (NCATS), Rockville, MD National Institute of Health (NIH), Bethesda, Maryland The metallo-beta-lactamases (MBL) are a main antibiotic resistance mechanism evolved by bacteria. There is an urgent clinical need for MBL inhibitors to mitigate this growing threat. To support a machine-based learning study, qHTS has been used to experimentally test inhibitors identified by prediction tools.
PROTOCOL TABLE (as described by Inglese et al., 2007) SEQUENCE No. (e.g., 1, 2, 3, etc.); […] (e.g., enzyme, Incubation, Reagent, etc.); VALUE; DESCRIPTION Primary Screen 1; NDM-1; 4 uL of 3 nM enzyme [2 nM final] in 50 mM HEPES (pH 7.0), 1 uM […], 0.01% Tween20; Use BioRaptr to dispense into two sets of Aurora black, clear bottom high base 1536-well plates 2; Compounds; 23 nL; Use Pin Tool (Wako) to transfer DMSO control and library compounds in DMSO 3; Incubate; >30 min 4a; Reagent; 2 uL of 50 uM nitrocefin [16.7 uM final] to one set of assay plates 4b; Reagent; 2 uL of 150 uM meropenem [50 uM final] to second set of assay plates 5a; Incubate; 15 min 5b; Incubate; 30 min 6a; Detector; Absorbance at 485 nm (bandwidth = 5 nm, 25 flashes/well) on Tecan Infinity 6b; Detector; Absorbance at 300 nm (bandwidth = 5 nm, 25 flashes/well) on Tecan Infinity NOTES (numbers refer to sequence above) 1; Column 1 of each plate received assay buffer without enzyme and columns 2-48 received enzyme for a final assay concentration of 2 nM. 2; Control plate contained DMSO in columns 1, 2, 3, and 4. 3; Compound interaction with enzyme. 4; Nitrocefin and meropenem substrates were prepared in the same assay buffer as step 1 for a final assay concentration of 16.7 uM and 50 uM, respectively, and added to all wells across respective sets of assay plates. 5; Default reader settings were applied for absorbance read at 485 nm (nitrocefin) or 300 nm (meropenem), bandwidth = 5 nm, 25 flashes/well. References: Inglese J, Shamu CE, Guy RK. 2007. Reporting data from high-throughput screening of small-molecule libraries. Nat Chem Biol. doi:10.1038/nchembio0807-438 Yasgar A, Shinn P, Jadhav A, Auld D, Michael S, Zheng W, Austin CP, Inglese J, Simeonov A. 2008. Compound Management for Quantitative High-Throughput Screening. J Lab Autom 13:79 - 89. doi:10.1016/j.jala.2007.12.004

Sequence of Metallo-beta-lactamase type 2 (Klebsiella pneumoniae) (C7C422 whole entry, looked up): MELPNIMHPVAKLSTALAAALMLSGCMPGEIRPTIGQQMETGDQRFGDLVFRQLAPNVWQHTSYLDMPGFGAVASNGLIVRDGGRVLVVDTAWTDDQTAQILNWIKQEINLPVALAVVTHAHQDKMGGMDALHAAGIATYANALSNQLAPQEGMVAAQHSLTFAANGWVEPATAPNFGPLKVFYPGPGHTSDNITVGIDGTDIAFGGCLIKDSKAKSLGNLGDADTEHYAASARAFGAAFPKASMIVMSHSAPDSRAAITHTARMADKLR

activity, negative = inhibition, inactive:
COc1ccccc1CCC(=O)NCc1nnc2ccc(-c3ccc(C)cc3)nn12 0.342%
O=C(NCc1ccc2c(c1)OCO2)C1CCN(c2cn[nH]c(=O)c2)C1 (stereo not drawn) -0.395%
O=C(O)CCCC(=O)N1CCN2C(=O)c3cc(-c4ccco4)ccc3NC(=O)[C@@H]2C1 -1.67% [at 57.5 µM]
O=C(c1ccc(N2CC3CC(C2)[C@H]2CCCC(=O)N2C3)nc1)N1CCN(c2cccc(Cl)c2)CC1 (stereo partly drawn) 4.67%
Cc1ccc(C2(O)CCN(C(=O)c3cnn4cc(CCO)cnc34)CC2)nc1 -0.405%
O=C(C[C@@H]1CCNC[C@@H]1Cc1cc(CC2CCCCC2)on1)NC1CC1 -5.16% [at 57.5 µM]
O=C(Nc1ccccc1)O[C@@H]1CO[C@H]2[C@@H]1OC[C@@H]2NC(=O)c1ccc(C(F)(F)F)cc1 -7.3%
Cc1cnn(Cc2cc(C(=O)N3CCCCCC3c3nnc(-c4ccccc4)o3)no2)c1 (stereo not drawn) -2.52%
COc1ccc(-c2cc(N3CCCN(C(=O)c4cnccn4)CC3)n[nH]2)cc1 5.78%
Cc1cc(C(=O)N[C@@H]2CCC[C@@H](C(=O)N3CCN(C)CC3)CC(=O)N(C)C2)no1 1.92% [at 57.5 µM]
CCC(C)NC(=O)CC1Sc2ncccc2N(C)C1=O (stereo not drawn) -4.27%
CC[C@H]1CN(C(=O)Nc2cccc(C(F)(F)F)c2)CC[C@H]1CC(=O)NC1CC1 9.41% [at 57.5 µM]
CC(C)NC(=O)C[C@@H]1C[C@H]2O[C@H](CNCc3ccccc3Cl)[C@@H](O)[C@H]2O1 -0.815% [at 57.5 µM]
COc1nc2c(cc1CNC(=O)C1CCOC1)C(=O)N(CCc1ccccn1)C2 (stereo not drawn) -6.59%
Cc1ccc(CN2CC[C@@H]3[C@H]2C(=O)NC[C@H](CCC(=O)N2CC[C@@H](O)C2)N3C)cc1 -10.8% [at 57.5 µM]
O=C(O)C[C@@H]1CCN(C(=O)c2ccco2)C[C@@H]1CCN1CCOCC1 -16.5% [at 57.5 µM]
CN1C[C@H](C(=O)NCc2ccccc2)C[C@H]1c1cccc(C(F)(F)F)c1 7.22% [at 57.5 µM]
CC(C)C[C@@H]1N[C@H](C(=O)NCCOc2ccccc2)Cc2c[nH]c3cccc1c23 -8.13% [at 57.5 µM]
CN(C)C1CCN(c2nc(-c3ccncc3)nc3c2CNC3)C1 (stereo not drawn) -18.4%
Cc1oc(C(O)c2cccc(O)c2)nc1C(=O)Nc1ccc2[nH]c(=O)oc2c1 (stereo not drawn) 364% [at 57.5 µM]
O=C(c1cc(-c2ccc(O)cc2)n[nH]1)N1CCCC(CCc2ccc(F)cc2)C1 (stereo not drawn) -4.71%
COc1ccc(CC2(CO)CCN(c3nccc(N)n3)CC2)cc1 -0.629%
Cc1ccc2c(C)c(C(=O)N3CC(OCc4ccccc4F)C3)oc2c1 3.3%
COCCNC(=O)c1ccc2c(c1)N(C)C(CC(=O)Nc1ccc(N)nc1)CO2 (stereo not drawn) 0.471%
CCCc1cc(C(=O)N[C@@H]2COCC[C@H]2Oc2ccc(C(=O)O)cc2)n[nH]1 -3.33%
Cc1cccc(C(=O)N2CC[C@@H](NC(=O)c3cnccn3)[C@H](O)C2)n1 -0.486%
O=[S+]([O-])(c1cccnc1)N1CCNc2cnc(Nc3ccc(-n4ccnc4)cc3)nc2C1 -18.7%
O=C(Cn1ccn2nc3c(c2c1=O)CCCC3)NCc1ccc2c(c1)OCO2 -5.33%
COc1ccccc1-n1cc(C(=O)NC[C@@H]2C[C@H](F)CN2)cn1 27.4%
c1csc(CN2Cc3[nH]cnc3C[C@H]2c2nc(-c3ccc4c(c3)OCO4)no2)c1 -5.85% [at 57.5 µM]
O=C(Nc1ccccc1)O[C@@H]1CO[C@H]2[C@@H]1OC[C@@H]2NS(=O)(=O)c1cccc2cccnc12 4.41%
OCc1cccc(-c2ccc3ncc(Nc4cccc(F)c4)n3n2)c1 3.24% [at 57.5 µM]
O=C(c1ccc2ncccc2c1)N1CCC2(CC1)Nc1ccccc1NC2=O -0.464%
COc1ccc(CC(=O)N2CC(CO)C3(CCNCC3)C2)cc1 (stereo not drawn) -12.8%
Cc1ccc(CN2CC[C@@H](CO)N(C)c3cccnc3C2)s1 -5.46% [at 57.5 µM]
CS(=O)(=O)N1CCC(C2CCN(C(=O)Cc3cccc(F)c3)C2)CC1 (stereo not drawn) 1.68%
O=C(NCc1nc(-c2ccncc2)n[nH]1)[C@H]1CCC[C@H](O)C1 -10.4%
N[C@@H]1CCN(Cc2ccccc2OCc2ccc(Cl)cc2)C[C@H]1O 12.1%
COCCOc1ncccc1-c1noc([C@@H]2CCCN2CC(C)(C)C)n1 0.0168% [at 57.5 µM]
CC1=C[C@@H](CNC(=O)c2ccc(F)cc2)[C@H](C(C)C)C[C@H]1CC(=O)N1CCN(C)CC1 8.05% [at 57.5 µM]
O=C1Cc2c(-c3cccc(O)c3)n[nH]c2CN1CC1CC1 -0.331% [at 76.7 µM]
C[C@@H]1CN(C(=O)Cn2ccc(=O)[nH]c2=O)C[C@@]1(O)C1CCC1 3.92%
COc1cccc(NC(=O)O[C@@H]2CC[C@]3(C)C(CC[C@@H](O)[C@H]3CC(=O)N3CCCC3)[C@]2(C)CO)c1 (stereo partly drawn) 1.26%
CCc1noc([C@@H]2CC(F)(F)CN2C(=O)c2ccoc2C)n1 -11%
CC(C)=CC(=O)N1CC[C@H](NC(=O)Nc2ccc(F)cc2F)[C@H]1C(=O)N[C@@H](Cc1cccs1)C(N)=O -2.77%
NCCc1cccc(CN2CCCC(COc3ccccc3F)C2)c1 (stereo not drawn) -4.55%
c1ccc(-c2nnc3ccc(NC4CCC4)nn23)nc1 2.76% [at 76.7 µM]
CC(C)(O)C#Cc1ccc(C(=O)N2CCC(O)(c3ccccn3)CC2)cc1 -4.87%
